In PubChem BioAssay one finds inhibition data, which are given here for 32 compounds.

The target of test [1] is Bcl-2-like protein 1 (Homo sapiens) (UniProt Q07817). The experiment in a line: Bcl-xL BH3-peptide displacement, hit confirmation – biochemical, fluorescence polarization, counter-screen for MCL1 inhibitor project (AID 2166;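 active = inhibition above a cutoff equal to the mean inhibition of all tested compounds plus 3 SD, cut at about 30% in these data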). The following applies: GST-Bcl-xL / FITC-Bim BH3 peptide FP binding; at 10.9 µM; hits give high values. (In general: Fluorescence polarisation rises when a labelled molecule tumbles more slowly, as on binding a larger partner.)

In test [2] the target is Induced myeloid leukemia cell differentiation protein Mcl-1 (Homo sapiens) (UniProt Q07820). The experiment in a line: MCL1-BIM peptide interaction disruptors – biochemical, fluorescence polarization, triplicate, confirmation (AID 2168;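 active = inhibition above the average of all tested compounds plus 3 SD, cut at about 40% in these data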;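 also: 0% = DMSO wells and 100% = unlabeled Bim-BH3 control peptide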). The following applies: GST-MCL1 / FITC-Bim-BH3 fluorescence polarization; at 10.9 µM; hits give high values.
Test [3] concerns the target Protein phosphatase methylesterase 1 (Homo sapiens) (UniProt Q9Y570). The experiment in a line: human PME-1 methylesterase inhibition confirmation – biochemical, fluorescence polarization, FP-Rh probe, triplicate (AID 2171).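 Also: 0% = enzyme with DMSO and 100% = wells lacking PME-1.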 The settings on record: recombinant PME-1, FP-Rh probe fluorescence polarization; at 5.9 µM; hits give high values.
A short description of test [4]: reduced OD of T4-infected AddAB+ E. coli – absorbance, E. coli V3065, T4 phage, triplicate, AddAB inhibitor project, confirmation (AID 488942;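 active = mean inhibition above a set limit taken from the earlier primary screen, cut at about 13% in these data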;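 also: higher means less bacterial growth since AddAB block lets phage replicate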). The following applies: E. coli V3065 expressing H. pylori AddAB, at 11.9 µM, hits give high values, T4 phage with gene 2 nonsense mutations.
Test [5] can be described thus: reduced OD of phage-infected RecBCD+ V66 E. coli – absorbance, mutant T4 phage, counter-screen for AddAB inhibitor project (AID 488955;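 active = mean inhibition above the mean of solvent-only control wells plus 3 SD, cut at about 4% in these data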;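 also: optical density read after an 18 h incubation at 37 °C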). The following applies: OD growth, at 11.9 µM, hits give high values. For orientation: A counterscreen serves to expose hits that act by an unwanted route or on another target.
A short description of test [6]: bacterial growth inhibitors – absorbance, counter-screen for AddAB inhibitor project, confirmation (AID 488956; in the data active = inhibition above about 25%). The settings on record: bacterial viability, absorbance (AddAB counterscreen); at 11.9 µM; hits give high values.
Test [7] has as its target Serine protease HTRA1 (Homo sapiens) (UniProt Q92743). The experiment in a line: confirming inhibition of human HTRA1 – biochemical, fluorescence polarization, confirmation (AID 540248;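 active = mean inhibition over three repeats above a set limit taken from the earlier primary screen, cut at about 37% in these data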;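 also: 0% = HTRA1 with DMSO and 100% = wells lacking HTRA1; inhibitors block probe binding so polarization drops and inhibition rises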). The settings on record: recombinant HTRA1, FP-rhodamine activity-based probe, at 5.96 µM, hits give high values.
Test [8] in a line: BSA probe fluorescence interference – biochemical, TAMRA-labeled BSA, counter-screen for TCR-CD3 interaction inhibitor project (AID 652035; in the data active = inhibition above about 23%;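 also: 0% = buffer low control and 100% = reference high control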). The settings on record: TAMRA-labeled BSA probe fluorescence counterscreen; at 9.4 µM; hits give high values.
Test [9] deals with T-cell receptor (TCR)-CD3 interaction, human. The experiment in a line: blockers of TCR binding to CD3 – biochemical, fluorescence, TAMRA-labeled TCR probe, confirmation (AID 652036; in the data active = inhibition above about 19%). The following applies: TAMRA-labeled TCR probe fluorescence binding assay; at 9.4 µM; hits give high values.
The target of test [10] is (Lyso)-N-acylphosphatidylethanolamine lipase (Mus musculus) (UniProt Q8VD66). The experiment in a line: mouse ABHD4 hydrolase blockers, triplicate – biochemical, fluorescence polarization, confirmation (AID 720658;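 active = mean inhibition across replicates above the hit cutoff set in the primary screen, cut at about 30% in these data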;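 also: 0% = wild-type ABHD4 with DMSO and 100% = catalytically dead S159A mutant with DMSO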). The settings on record: purified mABHD4, FP-Rh probe fluorescence polarization; at 8.92 µM; hits give high values.
In test [11] the target is Platelet-activating factor acetylhydrolase (Homo sapiens) (UniProt Q13093). The experiment in a line: inhibition of plasma PAF acetylhydrolase – biochemical, fluorescence polarization, human, confirmation (AID 463230;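 active = mean inhibition of the triplicate above the hit cutoff set for the earlier primary screen, cut at about 25% in these data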;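 also: 0% = enzyme with DMSO and 100% = wells lacking pPAFAH enzyme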). The settings on record: recombinant pPAFAH, FP-Rh probe fluorescence polarization; at 3.39 µM; hits give high values.
Test [12] deals with Toll-like receptor 9 (Homo sapiens) (UniProt Q9NR96). The experiment in a line: disruptors of TLR9 binding to MyD88 – cell-based, CHO, BLA complementation, fluorescence, triplicate, confirmation (AID 540250;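 active = mean inhibition across three repeats above about 21% taken from the earlier screen, limit read from the data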;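 also: blue over green emission ratio reports constitutive TLR9 MyD88 association via BLA complementation; 0% = DMSO vehicle wells and 100% = clavulanate BLA inhibitor wells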). The following applies: CCF4 FRET ratio, at 4.98 µM, hits give high values.
Test [13] can be described thus: BLA reporter readout interference – cell-based, fluorescence, artefact control for TLR9-MyD88 binding inhibitor project (AID 540251;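 active = mean inhibition above a 50% cutoff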;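 also: counterscreen of TLR9-MyD88 hits on CMV-driven BLA in CHO-K1 cells; 0% = DMSO alone and 100% = clavulanate blocking BLA; higher means less blue over green ratio so more BLA blockade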). The settings on record: CHO-BLA cells, CCF4 FRET ratio, at 4.98 µM, hits give high values.
The nature of test [14]: CHO cell viability loss – luminescence, single concentration, cytotoxicity control for TLR9-MyD88 binding inhibitor project (AID 588336; in the data active = inhibition above about 11%). The following applies: TLR9-MyD88 CHO cells cytotoxicity, at 4.98 µM, hits give high values.
The target in test [15] is Receptor-interacting serine/threonine-protein kinase 2 (Homo sapiens) (UniProt O43353). The experiment in a line: inhibitors of RIPK2 association with NOD2 – fluorescence, CHO cells, BLA complementation, triplicate, confirmation (AID 624370;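 active = mean inhibition across replicates above a set limit taken from the earlier primary screen, cut at about 21% in these data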;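 also: 0% = DMSO-only wells and the high end = clavulanate BLA-blocked wells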). The settings on record: CCF4 FRET, at 4.98 µM, hits give high values.
Test [16] can be described thus: BLA reporter readout interference – cell-based, CHO-K1 CMV-bla, CCF4 FRET, fluorescence, artefact control for NOD2-RIPK2 interaction inhibitor project, confirmation (AID 624371;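 active = mean inhibition above the low-control mean inhibition plus three low-control SD, cut at about 11% in these data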;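 also: 0% = DMSO only wells and 100% = clavulanate high control wells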). The settings on record: CCF4 FRET ratio, counterscreen, at 4.98 µM, hits give high values.
The target in test [17] is Nuclear receptor subfamily 5 group A member 2 (Homo sapiens) (UniProt O00482). The experiment in a line: NR5A2 activity suppression in reporter cells – cell-based, luminescence, confirmation (AID 651613; in the data active = inhibition above about 42%;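 also: HEK293T cells co-transfected with LRH-1 and StAR promoter luciferase reporter; 0% = vehicle wells and 100% = parental cells lacking receptor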). The settings on record: cell-based LRH-1 luciferase reporter, inverse agonism; at 3.6 µM; hits give high values. In general terms: Reporter assays use an easily measured gene product as a stand-in for the process of interest.

Test [18] deals with Steroidogenic factor 1 (Homo sapiens) (UniProt Q13285). The experiment in a line: inverse agonism at SF1 nuclear receptor – cell-based, luminescence, high throughput, counter-screen for LRH-1 inverse agonist project (AID 651614; in the data active = inhibition above about 44%;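 also: cells cotransfected with StAR promoter reporter and SF1 expression vector; 0% = vehicle on cells with receptor and 100% = vehicle on cells lacking receptor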). The following applies: cell-based SF1 luciferase reporter, at 3.6 µM, hits give high values.
The target in test [19] is Protein-arginine deiminase type-4 (Homo sapiens) (UniProt Q9UM07). The experiment in a line: protein arginine deiminase 4 blockade, retest – biochemical, fluorescence polarization, confirmation (AID 488796;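 active = mean inhibition across replicates above the hit cutoff set by the earlier primary screen, cut at about 15% in these data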;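 also: inhibitors block active-site labeling by the probe so polarization falls; 0% = PAD4 with probe and DMSO and 100% = probe without PAD4 enzyme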). The settings on record: recombinant PAD4, RCA probe fluorescence polarization; at 6.36 µM; hits give high values.
A short description of test [20]: StAR promoter reporter inhibitors, counter-screen for LRH-1 inverse agonist project, cell-based, luminescence, high throughput (AID 651611; in the data active = inhibition above about 28%). The following applies: StAR promoter luciferase reporter counterscreen, at 3.6 µM, hits give high values.
Test [21] in a line: compounds suppressing VP16-driven luciferase signal – cell-based, luminescence, high throughput, counter-screen for LRH-1 inverse agonist project (AID 651615; in the data active = inhibition above about 33%). The following applies: Gal4-VP16 luciferase reporter cells, at 3.6 µM, hits give high values.
Test [22] can be described thus: reduced OD of V66 E. coli with T4 gene 2 phage – absorbance, RecBCD inhibitor project, confirmation (AID 651982;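 active = mean inhibition over triplicates exceeding the hit threshold derived in the original primary screen, cut at about 11% in these data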). The settings on record: E. coli V66 + T4 2- phage, growth OD; at 11.9 µM; hits give high values.
The nature of test [23]: bacterial growth inhibition – absorbance, high throughput, counter-screen for RecBCD inhibitor project (AID 651983; in the data active = inhibition above about 20%;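 also: E. coli strain V66 grown with compound alone and no phage infection; 0% = bacteria with DMSO vehicle only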). The following applies: E. coli viability, absorbance (OD) growth; at 11.9 µM; hits give high values.
The nature of test [24]: reduced optical density, T4-challenged addAB+ bacteria – absorbance, E. coli V3065, T4 phage, counter-screen for RecBCD inhibitor project, confirmation (AID 651984;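 active = mean inhibition above the solvent-only control wells' mean plus 3 SD, cut at about 22% in these data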;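 also: higher means less bacterial growth from phage killing when AddAB is blocked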). The settings on record: E. coli expressing H. pylori AddAB + T4 phage, OD growth; at 11.9 µM; hits give high values; gene 2 mutant T4, recBCD-deleted host.

A number with no mark means an inactive call. The list shows a part of the results. The source made the active and inactive calls.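 The calls were made as follows, unless noted: active = inhibition above the hit cutoff set in the earlier primary screen (cut at about 27% in these data); inactive = the rest.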

Chain of Induced myeloid leukemia cell differentiation protein Mcl-1 (Homo sapiens) (Q07820 whole entry, looked up): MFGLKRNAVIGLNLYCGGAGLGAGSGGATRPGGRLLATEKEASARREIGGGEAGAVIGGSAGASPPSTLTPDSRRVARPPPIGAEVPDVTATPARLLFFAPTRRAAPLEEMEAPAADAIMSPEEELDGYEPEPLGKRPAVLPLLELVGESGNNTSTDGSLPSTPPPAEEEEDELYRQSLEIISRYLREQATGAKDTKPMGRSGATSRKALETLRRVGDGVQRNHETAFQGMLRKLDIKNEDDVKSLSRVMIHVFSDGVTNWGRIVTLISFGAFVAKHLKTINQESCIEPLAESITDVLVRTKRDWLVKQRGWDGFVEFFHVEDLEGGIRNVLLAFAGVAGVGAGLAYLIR
Chain of Bcl-2-like protein 1 (Homo sapiens) (Q07817 whole entry, looked up): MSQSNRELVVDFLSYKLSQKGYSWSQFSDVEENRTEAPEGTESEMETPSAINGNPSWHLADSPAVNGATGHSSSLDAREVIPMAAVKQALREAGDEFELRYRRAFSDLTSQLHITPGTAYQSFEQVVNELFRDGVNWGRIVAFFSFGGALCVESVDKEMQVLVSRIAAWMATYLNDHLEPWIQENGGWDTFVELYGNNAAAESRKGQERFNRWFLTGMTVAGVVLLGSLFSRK
Chain of Protein phosphatase methylesterase 1 (Homo sapiens) (Q9Y570 whole entry, looked up): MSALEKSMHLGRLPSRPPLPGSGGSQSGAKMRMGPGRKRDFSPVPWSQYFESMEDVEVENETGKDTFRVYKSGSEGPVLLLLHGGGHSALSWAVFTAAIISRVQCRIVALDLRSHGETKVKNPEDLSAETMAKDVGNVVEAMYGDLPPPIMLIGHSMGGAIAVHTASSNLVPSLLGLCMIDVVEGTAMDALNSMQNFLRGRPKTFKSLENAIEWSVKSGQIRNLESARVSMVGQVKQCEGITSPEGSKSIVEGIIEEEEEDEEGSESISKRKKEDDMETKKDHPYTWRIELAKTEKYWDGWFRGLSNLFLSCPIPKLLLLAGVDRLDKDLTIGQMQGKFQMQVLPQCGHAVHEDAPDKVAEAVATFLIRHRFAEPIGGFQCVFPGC
Chain of Nuclear receptor subfamily 5 group A member 2 (Homo sapiens) (O00482 whole entry, looked up): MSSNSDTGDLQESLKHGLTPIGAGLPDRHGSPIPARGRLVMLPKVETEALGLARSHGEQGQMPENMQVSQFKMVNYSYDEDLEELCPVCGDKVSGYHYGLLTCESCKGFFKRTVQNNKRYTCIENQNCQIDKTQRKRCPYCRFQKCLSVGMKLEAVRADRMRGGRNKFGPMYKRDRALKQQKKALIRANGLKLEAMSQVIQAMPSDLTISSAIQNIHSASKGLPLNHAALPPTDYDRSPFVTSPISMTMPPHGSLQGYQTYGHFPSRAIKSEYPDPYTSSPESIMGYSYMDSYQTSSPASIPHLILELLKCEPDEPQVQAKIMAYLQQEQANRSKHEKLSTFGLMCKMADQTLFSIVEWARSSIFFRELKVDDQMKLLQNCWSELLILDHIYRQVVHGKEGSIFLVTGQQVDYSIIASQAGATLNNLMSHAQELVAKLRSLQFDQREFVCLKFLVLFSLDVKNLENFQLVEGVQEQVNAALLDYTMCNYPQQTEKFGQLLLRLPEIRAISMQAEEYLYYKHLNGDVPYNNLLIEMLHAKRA
Chain of Protein-arginine deiminase type-4 (Homo sapiens) (Q9UM07 whole entry, looked up): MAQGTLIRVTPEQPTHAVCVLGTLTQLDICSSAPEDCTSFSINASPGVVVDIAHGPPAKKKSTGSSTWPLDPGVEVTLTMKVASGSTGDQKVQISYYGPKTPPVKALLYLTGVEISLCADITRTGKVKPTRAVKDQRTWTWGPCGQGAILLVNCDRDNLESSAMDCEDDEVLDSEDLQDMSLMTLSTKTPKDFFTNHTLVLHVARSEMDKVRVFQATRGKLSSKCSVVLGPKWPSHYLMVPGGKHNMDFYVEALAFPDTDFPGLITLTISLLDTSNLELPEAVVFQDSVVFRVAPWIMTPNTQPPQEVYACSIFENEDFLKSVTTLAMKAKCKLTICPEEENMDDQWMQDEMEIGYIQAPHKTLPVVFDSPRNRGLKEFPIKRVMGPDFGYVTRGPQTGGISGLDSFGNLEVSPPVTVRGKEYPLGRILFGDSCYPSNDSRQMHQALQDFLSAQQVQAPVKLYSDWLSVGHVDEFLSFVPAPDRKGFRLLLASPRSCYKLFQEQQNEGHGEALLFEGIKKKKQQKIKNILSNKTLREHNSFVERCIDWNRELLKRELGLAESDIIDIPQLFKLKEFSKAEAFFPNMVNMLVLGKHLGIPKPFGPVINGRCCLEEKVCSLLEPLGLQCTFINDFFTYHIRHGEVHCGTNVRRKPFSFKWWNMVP
Chain of Steroidogenic factor 1 (Homo sapiens) (Q13285 whole entry, looked up): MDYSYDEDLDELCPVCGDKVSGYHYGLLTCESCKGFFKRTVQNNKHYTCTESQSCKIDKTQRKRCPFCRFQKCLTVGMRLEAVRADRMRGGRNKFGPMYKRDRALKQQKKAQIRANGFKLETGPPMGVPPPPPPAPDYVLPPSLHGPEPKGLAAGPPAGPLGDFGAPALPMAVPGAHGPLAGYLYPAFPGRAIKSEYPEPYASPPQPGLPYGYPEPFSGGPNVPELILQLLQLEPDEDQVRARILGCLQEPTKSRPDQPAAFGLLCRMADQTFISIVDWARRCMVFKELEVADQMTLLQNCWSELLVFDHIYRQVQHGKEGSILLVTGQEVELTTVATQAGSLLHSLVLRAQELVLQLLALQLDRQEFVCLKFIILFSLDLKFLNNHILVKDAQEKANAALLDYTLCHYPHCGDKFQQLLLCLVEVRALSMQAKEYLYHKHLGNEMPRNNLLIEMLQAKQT
Chain of (Lyso)-N-acylphosphatidylethanolamine lipase (Mus musculus) (Q8VD66 whole entry, looked up): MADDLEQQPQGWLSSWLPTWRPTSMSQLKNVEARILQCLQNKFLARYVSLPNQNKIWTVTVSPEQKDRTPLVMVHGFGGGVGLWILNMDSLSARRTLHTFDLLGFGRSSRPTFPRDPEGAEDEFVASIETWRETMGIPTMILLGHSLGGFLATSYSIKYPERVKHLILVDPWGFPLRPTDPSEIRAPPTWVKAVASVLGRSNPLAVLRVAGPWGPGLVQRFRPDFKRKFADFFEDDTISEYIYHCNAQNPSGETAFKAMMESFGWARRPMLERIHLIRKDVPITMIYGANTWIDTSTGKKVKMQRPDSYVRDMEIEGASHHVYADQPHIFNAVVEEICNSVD
Chain of Platelet-activating factor acetylhydrolase (Homo sapiens) (Q13093 whole entry, looked up): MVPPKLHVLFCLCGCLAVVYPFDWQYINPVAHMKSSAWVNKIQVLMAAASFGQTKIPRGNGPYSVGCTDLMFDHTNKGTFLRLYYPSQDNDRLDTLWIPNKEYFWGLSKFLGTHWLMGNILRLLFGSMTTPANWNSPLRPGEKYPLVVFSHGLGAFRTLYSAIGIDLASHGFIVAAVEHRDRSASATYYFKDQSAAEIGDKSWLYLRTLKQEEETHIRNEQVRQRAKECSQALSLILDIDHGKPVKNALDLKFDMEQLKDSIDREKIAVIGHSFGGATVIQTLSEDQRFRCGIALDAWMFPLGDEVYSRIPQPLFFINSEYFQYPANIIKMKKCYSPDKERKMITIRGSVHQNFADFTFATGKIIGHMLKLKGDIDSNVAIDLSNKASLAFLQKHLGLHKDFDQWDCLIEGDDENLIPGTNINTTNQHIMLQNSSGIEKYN
Chain of Receptor-interacting serine/threonine-protein kinase 2 (Homo sapiens) (O43353 whole entry, looked up): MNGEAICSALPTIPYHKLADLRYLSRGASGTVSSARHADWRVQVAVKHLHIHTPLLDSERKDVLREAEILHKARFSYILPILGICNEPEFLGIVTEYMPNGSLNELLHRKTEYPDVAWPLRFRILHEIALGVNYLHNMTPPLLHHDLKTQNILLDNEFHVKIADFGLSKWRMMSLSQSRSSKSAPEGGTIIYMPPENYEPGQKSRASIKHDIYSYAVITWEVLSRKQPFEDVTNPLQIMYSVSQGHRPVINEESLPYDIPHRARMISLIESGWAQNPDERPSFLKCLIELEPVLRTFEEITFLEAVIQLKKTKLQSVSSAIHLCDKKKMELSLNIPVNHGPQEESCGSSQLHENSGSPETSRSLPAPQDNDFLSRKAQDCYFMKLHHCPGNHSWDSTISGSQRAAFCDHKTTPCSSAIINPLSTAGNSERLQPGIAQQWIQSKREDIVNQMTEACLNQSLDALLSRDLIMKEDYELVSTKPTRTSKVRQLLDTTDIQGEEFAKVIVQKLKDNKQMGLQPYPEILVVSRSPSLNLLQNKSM
Chain of Toll-like receptor 9 (Homo sapiens) (Q9NR96 whole entry, looked up): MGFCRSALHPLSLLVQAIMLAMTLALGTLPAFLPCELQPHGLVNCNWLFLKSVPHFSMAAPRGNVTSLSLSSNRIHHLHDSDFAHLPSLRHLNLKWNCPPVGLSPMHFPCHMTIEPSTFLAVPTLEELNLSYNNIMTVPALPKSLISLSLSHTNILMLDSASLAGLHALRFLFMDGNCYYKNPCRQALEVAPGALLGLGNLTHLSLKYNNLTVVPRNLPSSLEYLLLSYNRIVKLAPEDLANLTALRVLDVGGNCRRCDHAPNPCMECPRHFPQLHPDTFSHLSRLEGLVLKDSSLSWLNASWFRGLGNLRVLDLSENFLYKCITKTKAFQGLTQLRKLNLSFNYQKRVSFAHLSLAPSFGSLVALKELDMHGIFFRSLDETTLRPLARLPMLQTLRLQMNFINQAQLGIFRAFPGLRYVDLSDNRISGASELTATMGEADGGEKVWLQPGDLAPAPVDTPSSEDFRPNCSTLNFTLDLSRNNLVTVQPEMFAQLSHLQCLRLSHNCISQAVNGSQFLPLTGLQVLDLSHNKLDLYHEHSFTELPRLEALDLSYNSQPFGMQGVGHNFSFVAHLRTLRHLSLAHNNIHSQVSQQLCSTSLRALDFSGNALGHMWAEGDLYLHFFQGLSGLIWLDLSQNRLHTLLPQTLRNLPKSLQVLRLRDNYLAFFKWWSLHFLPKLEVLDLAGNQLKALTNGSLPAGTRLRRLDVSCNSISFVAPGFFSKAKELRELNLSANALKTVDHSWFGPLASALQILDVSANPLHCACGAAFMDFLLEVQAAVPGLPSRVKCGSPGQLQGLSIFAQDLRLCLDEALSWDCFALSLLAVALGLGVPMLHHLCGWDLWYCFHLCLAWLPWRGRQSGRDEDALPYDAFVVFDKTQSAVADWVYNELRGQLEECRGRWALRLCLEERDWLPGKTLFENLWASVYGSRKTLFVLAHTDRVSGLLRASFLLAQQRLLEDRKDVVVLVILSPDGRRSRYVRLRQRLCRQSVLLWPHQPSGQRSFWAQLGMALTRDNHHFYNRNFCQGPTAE

As a reminder, the inhibition is the change of the read-out against control, counted positive when it falls. As for `Brc1ccc(C2=CC(c3ccco3)n3ncnc3N2)cc1` (stereo unspecified), the inhibition in test [1] was 52.9% (active); in [2] it was 75.9% (active).
Turning to `COc1ccc(C2C=C(c3ccc(Br)cc3)Nc3nc(NS(C)(=O)=O)nn32)cc1` (stereo unspecified), the inhibition in test [1] is 133% (active); in test [2], 167% (active).
For `COC(=O)c1cc(OCC(=O)NC2CCCc3ccccc32)cc(C(=O)OC)c1` (stereo unspecified), in that order: 16.3% and 28.4%.
Take `Cc1ccc(C(=O)NC(=S)Nc2ccc(N3CCOCC3)cc2)cc1`: the inhibition is 8.63% in [1] and 8.72% in [2].
Turning to `Clc1ccc2[nH]c3c(c2c1)CCc1cn[nH]c1-3`, the inhibition in test [3] was 21.1%.
With `O=c1ccc2c(-c3ccccc3S(=O)(=O)O)c3ccc(O)c(O)c3oc-2c1O`, the inhibition in [1] was 82.9% (active); in [2], 67.6% (active); in test [4] it was 7.55%; in test [5], 11% (active); in [6], 2.03%; in test [7] it was -1.72%. For the same compound, the inhibition in test [8] is -101%; in test [9], -20.4%; in [10] it was -24.3%.
Regarding `COc1ccc(Nc2cnn(-c3nc4ccccc4s3)c(=O)c2Cl)cc1`, the inhibition in test [3] is 37.3% (active).
In the case of `C/C(=N\Nc1cccc([N+](=O)[O-])c1)c1ccccc1O`, the inhibition in test [3] is 39.4% (active).
As to `Cc1ccc(C)c(-n2c3nc(=O)[nH]c(=O)c-3cc3cc([N+](=O)[O-])ccc32)c1`, the inhibition in [3] was 24.5%.
For the compound `O=S(=O)(c1ccc(-c2csc(Nc3ccc(Br)cc3)n2)cc1)N1CCCC1`, the inhibition in test [3] is 16.5%.
`COc1ccc(N2CC(C(=O)NCCN3C(=O)S/C(=C\c4cccnc4)C3=O)CC2=O)c(OC)c1` (stereo unspecified): the inhibition is -1.58% in [1], -8.97% in [2] and 0.49% in test [11].
Turning to `CNc1ccc2c3c(cccc13)C(=O)N(C)C2=O`, in test [3], the inhibition is 71.2% (active).
For `Cc1cc(C(=O)N/N=C/c2cccc([N+](=O)[O-])c2)c(C)n1-c1ccccc1`, in [3], the inhibition was -3.77%.
On to `Nc1cccc2c1C(=O)N(Cc1nnc(-c3ccccc3Br)o1)C2=O`, for which the inhibition in test [1] was 51.2% (active); in test [2] it was 69% (active); in test [12], 16.4%; in test [13], 19.9%; in [14], 3.2%; in test [15] it was 37.4% (active). The inhibition in test [16] is 41.6% (active).
Consider `CC1=C([N+](=O)[O-])C(c2cccc(Br)c2)C2=C(N1)c1ccccc1C2=O` (stereo unspecified), for which the inhibition in test [3] was 11.9%.
Take `CC[C@]1(O)C[C@@H]2CN(CCc3c([nH]c4ccccc34)[C@@](C(=O)OC)(c3cc4c(cc3OC)N(C)[C@H]3[C@@](O)(C(=O)OC)[C@H](OC(C)=O)[C@]5(CC)C=CCN6CC[C@]43[C@@H]65)C2)C1`: the inhibition is 27.1% in [1], 35.2% in test [2], 42.5% (active) in test [17] and 61.2% (active) in test [18].
`Cc1ccc(N/N=C(\C#N)C(N)=S)c(C)c1`: the inhibition in [3] was 57.9% (active).
In the case of `Cc1nn(Cc2ccccc2)c(C)c1CNC(=O)c1ccc(F)c(S(=O)(=O)N2CCOCC2)c1`, the results for the inhibition in test [1], in test [2] and in test [19] were 9.04%, 4.37% and 3.62%, respectively.
As to `Oc1ccc(/C=N/Nc2ccnc3cc(Cl)ccc23)cc1O`, in [3], the inhibition is 5.4%.
On the same count and under the same terms, the figure for `Brc1csc(/C=N/Nc2nc3ccccc3s2)c1` is 45.3% (active); for `O=C(N/N=C/c1c(O)ccc2ccccc12)Nc1ccccc1` it is 35.5% (active).
As for `C=C(C)COc1ccc(-c2[nH]ncc2-c2ccc(OC)c(OC)c2)c(O)c1`, the inhibition in test [3] was 22.1%.
On to `COc1ccccc1C(=O)NC(=S)Nc1cccc2cc(O)ccc12`, for which, in [3], the inhibition is 17%.
Still for that read-out and setting: the figure for `CCn1c2ccccc2c2cc(NC(=O)c3ccccc3[N+](=O)[O-])ccc21` is 20.3%; for `Cc1cc(N/N=C/c2c(O)ccc3ccccc23)nc(-c2ccccc2O)n1` it is 23.6%; for `COc1cc(/C=N/NC(=S)Nc2cccc(S(=O)(=O)N(C)C)c2)ccc1O` it is 14.1%.
On to `CC12CCC(C(=O)N(NC(=O)c3ccccc3O)C1=O)C2(C)C` (stereo unspecified), for which the inhibition in test [1] is 10.1%; in test [2] it was 41.1% (active); in [8] it was 23.1% (active); in test [9], 30% (active).
Consider `CCN1CC=C2C(C#N)=C(N)C(C#N)(C#N)[C@H](c3ccoc3)[C@H]2C1`, for which the values for the inhibition in [1], in test [2] and in [19] were 97.5% (active), 114% (active) and 10.3%, respectively.
In the case of `COc1ccc(Nc2nc(-c3cccnc3)nc3ccccc23)cn1`, the inhibition was 90.3% (active) in test [1]; 114% (active) in test [2]; 28.2% (active) in [20]; 43.9% (active) in test [17]; 53.2% (active) in test [18]; -10.3% in test [21].
For `Cc1cc2nc3ccc(N(C)C)cc3nc2cc1N`, the inhibition in test [3] was 20%.
Same read-out and setting: the value for `COc1ccc(-c2nc(NC(=O)c3[nH]c(C)c(C(C)=O)c3C)sc2C)cc1` was 55% (active).
As to `C=C1c2c(Cl)ccc(O)c2C(O)=C2C(=O)[C@]3(O)C(O)=C(C(N)=O)C(=O)[C@@H](N(C)C)[C@@H]3[C@@H](O)C12` (stereo partly specified), the inhibition was 37.7% (active) in test [1]; 79% (active) in test [2]; 102% (active) in test [4]; 101% (active) in [5]; 104% (active) in test [6]; 102% (active) in [22]. Further, the inhibition in test [23] is 105% (active); in [24] it was 104% (active); in [8], -9.22%; in [9] it was 20.7% (active).
